Measured values: PubChem BioAssay AID1578 (Sanford-Burnham Center for Chemical Genomics, 2009)
Hit rate of the full screen: of about 290,000 compounds, about 3,000 (1%) were called active. No stated cut-off is given here; in the data, active means inhibition mostly above about 36% (no sharp cut-off); inactive means mostly below about 34%. The sample as a whole holds a higher share of actives than the screen did.

Assay: inhibition of NOD1-driven NF-kB reporter – cell-based, luminescence, uHTS, primary screen (AID 1578);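 further: HEK-293T reporter cells stimulated with the NOD1 agonist gamma-tri-DAP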
Conditions: NOD1-driven NF-kB luciferase reporter cells, at 4 µM, hits give high values

inhibition, active:
CC(C)c1cccc(C(C)C)c1NC(=O)CCl 68.4%, Cc1ccccc1OCC(=O)Nc1cccc(C(=O)O)c1 92%, O=C(COc1ccc(Br)cc1)NCCCn1ccnc1 62.4%, COCCn1c(C)cc(C2=NNC(=NC3CC3)SC2)c1C 107%, CC(=O)Nc1ccccc1NC(=O)c1ccccc1-c1ccccc1 73%, CC(C)=NOc1cc(NC(=O)CCl)cc([N+](=O)[O-])c1 89.5%, O=C(O)CC(NC(=O)C1CCCCC1)c1ccc(OC2CCCC2)cc1 (centres undefined) 65.3%, O=C(Cn1cncn1)NCc1ccc(Cl)cc1 66.1%, COCCNC(=S)Nc1ccccc1Cc1ccccc1 45.2%, CCCCCCCN1C2=NCCN2c2ccccc21 35.9%, Cc1ccc(C)c(C(=O)CN2C(=O)c3ccccc3C2=O)c1 56.5%, C[C@]1(C(=O)NCCc2c[nH]c3ccccc23)C=C[C@@H](Cc2ccccc2)N1C(=O)c1ccccc1 84.6%, COc1ccc(C(=O)Nc2cc(C)nn2-c2nc3ccccc3[nH]2)c(OC)c1 98.7%, O=C(O)CCCCCCC1C(=O)NC(=O)N1CCC(O)C1CCCCC1 (centres undefined) 75.2%, CN(C)C=NC(=O)c1cc(C(=O)c2ccc(Cl)cc2Cl)c[nH]1 59.7%, COc1ccccc1-c1cnnc(N/N=C/c2ccc(-c3cccc(Br)c3)o2)n1 52.2%

inhibition, inactive:
COc1cc(N=CC2=C(O)c3ccccc3C2=O)cc(OC)c1 -21.7%, Cc1nccn1CC(O)COc1ccc([N+](=O)[O-])cc1 (centres undefined) -5.8%, CC(=O)c1cccc(NC(=O)c2ccc(N(Cc3ccccc3C)S(C)(=O)=O)cc2)c1 6.4%, CSc1ccc(/C=N/S(=O)(=O)c2ccccc2)cc1 3.8%, COc1ccc(S(=O)(=O)Nc2c(NC3CCCCC3)c3ccccc3oc2=O)cc1OC -7.5%, O=C(Nc1cccc(NC(=O)c2cccs2)c1)c1ccc(Br)o1 -17.2%, Oc1[nH]c2ccccc2c1N=NC(=S)NCC1CCCO1 (centres undefined) -1%, CC(C)(C)c1ccc(OCCNC(=S)NC(=O)c2cccnc2)cc1 -17.1%, O=C(CSc1ccc2c(c1)OCCO2)Nc1ccc(N2CCOCC2)cc1 -37.2%, COc1ccccc1C(=O)O/N=C(\N)c1ccccn1 -10%, CCN1C(=O)CS/C1=N\S(=O)(=O)c1ccccc1 4.8%, COCCN1CCN(C(=O)C2CCC(=O)N(Cc3ccccc3OC)C2)CC1 (centres undefined) -18.1%, CC(C)C1Cc2c(sc3c2c(=O)n(Cc2ccccc2)c2nncn32)CO1 (centres undefined) 12.9%, CCc1ccccc1NC(=O)c1cc(-c2ccc(OC)cc2)on1 -2%, Nc1ccccc1C#CCCCCO -18.4%, CCCCCc1ccc(-c2ccc(/C=C/C(=O)O)cc2)nc1 -27.7%, Cc1cc(C)cc(C(=O)NCc2ccc3c(c2)OCO3)c1 -31%, CN(C)/C=C/C(=O)c1cnc(-c2ccccc2Cl)s1 -20.8%, C=CCNc1sc(C(=O)c2ccccc2)c(N)c1-c1nc2ccccc2s1 -19.4%, COc1ccccc1-c1cc(C(=O)Nc2ccccc2SC)no1 -10%, O=C(Nc1ccccc1)c1ccc(Nc2c([N+](=O)[O-])cc([N+](=O)[O-])c3ccccc23)cc1 -8.1%, O=c1c2cnn(-c3ccccc3)c2nc(-c2cccs2)n1-c1cccc(Cl)c1 -3.1%, N#C/C(=C\c1ccc(O)c([N+](=O)[O-])c1)C(=O)NCc1ccccc1 -13.6%, Cc1cc(C)cc(N(C(C)C(=O)NCCC2=CCCCC2)S(C)(=O)=O)c1 (centres undefined) 15%, N#CCCn1cc(/C=C/C(=O)O)c(-c2ccc(F)cc2)n1 -31.6%, Nc1nn(-c2ccccc2)c(N)c1N=Nc1ccc2c(c1)OCO2 -68.3%, CCOC(=O)c1cnn(-c2ccc(C(F)(F)F)cn2)c1N -92.9%, CCCSc1nc(SCC(=O)NCc2ccccc2)c2c3c(sc2n1)COC(C)(C)C3 -25.4%, CCN(C(=O)Cn1c(=O)oc2ccccc21)C1CCS(=O)(=O)C1 (centres undefined) -9.7%, CCn1cc(C(=O)NCCCOC)c(=O)c2cc(S(=O)(=O)N(C)C3CCCCC3)ccc21 -10.9%, Fc1ccccc1CNc1ncnc2sccc12 25.2%, Cc1ccc(NC(=O)c2cc(C)nc3ccccc23)c(C)c1 -34.7%, CCCCC(=O)NC(c1cccs1)c1cc(Cl)c2cccnc2c1O (centres undefined) -31.4%, O=C(N/N=C/c1cccnc1)C1CCCCC1 -16.2%, COc1ccc(NS(=O)(=O)c2ccc3oc4ccccc4c3c2)cn1 56.6%, O=C(NCC1CCCO1)c1ccc(Oc2ccc([N+](=O)[O-])cc2Cl)cc1 (centres undefined) 13.6%, C=C(C)Cn1c(NCCC)nc2c1c(=O)n(C)c(=O)n2C -26.6%, COc1ccc(-c2cc(-c3ccccc3)c(C#N)c(S(C)(=O)=O)n2)cc1 19.6%, CCOC(=O)NC(=O)/C(C#N)=N\Nc1ccc(Cl)cc1 -37.5%, C/C(CC(=O)NCc1ccc(Cl)cc1)=N\NC(=O)Cc1ccccc1 -22.7%, O=C(C1=NNCC1c1ccccc1)C1OC1c1ccccc1 (centres undefined) 15.8%, Cc1c(CBr)[n+](=O)c2c(n1[O-])C(Br)CCC2Br (centres undefined) -9.7%, COc1cc(S(=O)(=O)NCc2ccc3c(c2)OCO3)ccc1Cl -0.2%, Cc1ccc(NC(=S)NNC(=O)c2c(Cl)c(C)nn2C)cc1 0%, Cn1c(CNC(=O)CCNC(=O)c2cccc(F)c2)cc(=O)n(C)c1=O -2.9%, COc1cc2c(cc1OC)C(C1C(=O)CCCC1=O)N(C(=O)CCl)CC2 (centres undefined) -8%, N#C/C(=C\c1ccc(OCc2ccccc2)cc1)C(=O)Nc1nc2c(s1)CCN(Cc1ccccc1)C2 -24.8%, COc1ccc(S(=O)(=O)NCc2ccncc2)cc1OC 24.7%, O=C(/C=C/c1ccccc1Br)c1ccc2c(c1)OCO2 -20%, Cc1cc(C)nc(/N=C2/NC(=O)CS2)n1 11.8%, CCc1cc(-c2nc(N)ncc2-c2ccc(Br)cc2)c(O)cc1OC -5.1%, COc1ccc(-c2nc(CSCC(=O)NC3CCN(Cc4ccccc4)CC3)c(C)o2)cc1OC -11.6%, Cc1cc(C)nc(NC2=NCC(=O)N2CCc2c[nH]c3ccccc23)n1 -8.6%, Cc1cccc2nc(-c3ccccc3)nc(N3CCC(O)(c4ccc(Cl)cc4)CC3)c12 -4.5%, CCc1ccc(/C=C/c2c([N+](=O)[O-])c(=O)n(C)c(=O)n2C)cc1 22.5%, O=S(=O)(NC1CCCC1)c1cccc(-c2nnc(-c3ccccc3)o2)c1 -5.3%, COc1cc(NC(=O)c2ccccc2)c(OC)cc1Cl -16.7%, COc1cc(-c2cc(-c3ccccc3)nc(SCC(=O)O)c2C#N)cc(OC)c1OC -3.4%, Cc1cccc(C)c1NC(=O)C(C)N1CCCC1 (centres undefined) 5.2%, CCOC(=O)N1CCC(N(CCN(C)C)C(=S)Nc2cc(C)cc(C)c2)CC1 -15.3%, C/C(=N\Nc1ccc(C(=O)O)cc1)c1ccc(Br)cc1 5%, CCn1c(SCC(=O)Nc2nc(-c3ccccc3)cs2)nnc1-c1ccccc1O 12.7%, COc1ccc(C(=O)NNC2=Nc3cccc4cccc2c34)cc1 11.1%, COc1cccc2c(Nc3ccccc3C)cc(C)nc12 6.4%, C=C(C)[C@@H]1CCC2(C(=O)O)CC[C@]3(C)[C@H](CC[C@@H]4[C@@]5(C)CCC(=O)C(C)(C)[C@@H]5CC[C@]43C)[C@@H]12 (some centres undefined) 48.4%, CC(C)(C)OC(=O)N1CCOCCOCCN(C(=O)OC(C)(C)C)CCOCCOCC1 4.4%, CCc1ccnc(NC(=O)NS(=O)(=O)c2ccc(C)cc2)c1 -11.9%, CC(=O)c1cnc(Oc2cc(Cl)ccc2Cl)nc1C -14.2%, CCC1Oc2ccc(C)cc2N(CC(=O)N(Cc2ccncc2)Cc2ccco2)C1=O (centres undefined) -36.7%, Cc1nn(-c2ccccc2)c(C)c1NC(=O)COc1ccc(C#N)cc1 -20.8%, CSc1nc2sc(-c3ccccc3)cc2c(=O)n1N -13.6%, O=C(O)/C=C/c1ccc([N+](=O)[O-])o1 -17.7%, COC(=O)c1ccc(-n2cncn2)c([N+](=O)[O-])c1 -23.5%, COc1ccc(C(=O)N2CCC(C(=O)Nc3ccc4c(c3)OCCO4)CC2)cc1 -5.6%, CCOc1cc(C2NC(=O)NC(c3ccccc3)=C2C(C)=O)ccc1OCC(N)=O (centres undefined) 14.5%, N=c1ccn(Cc2ccc(Cl)cc2)cc1 30.5%, O=C(Nc1ccc(F)cc1)N(Cc1cccs1)Cc1cc2cc3c(cc2[nH]c1=O)OCO3 -9.6%, CCn1c(SCC(=O)N/N=C/c2ccccc2OCC(=O)O)nnc1-c1ccccc1 -7.7%
